Tests used:
Test in all cases: log2 ratio of Biotin-Ahx-Ub-VS probe labelling (fragment/DMSO); higher = less target engagement (more negative = stronger competition), active = hit call of the paper (q ≤ 0.05, log2 ratio ≤ -1)
Conditions in all cases: compound concentration: 200 uM; treatment time: 3 h
ALG13 = molecular target: T1, ALG13 (UniProt Q9NP73)
T1 sequence (whole entry): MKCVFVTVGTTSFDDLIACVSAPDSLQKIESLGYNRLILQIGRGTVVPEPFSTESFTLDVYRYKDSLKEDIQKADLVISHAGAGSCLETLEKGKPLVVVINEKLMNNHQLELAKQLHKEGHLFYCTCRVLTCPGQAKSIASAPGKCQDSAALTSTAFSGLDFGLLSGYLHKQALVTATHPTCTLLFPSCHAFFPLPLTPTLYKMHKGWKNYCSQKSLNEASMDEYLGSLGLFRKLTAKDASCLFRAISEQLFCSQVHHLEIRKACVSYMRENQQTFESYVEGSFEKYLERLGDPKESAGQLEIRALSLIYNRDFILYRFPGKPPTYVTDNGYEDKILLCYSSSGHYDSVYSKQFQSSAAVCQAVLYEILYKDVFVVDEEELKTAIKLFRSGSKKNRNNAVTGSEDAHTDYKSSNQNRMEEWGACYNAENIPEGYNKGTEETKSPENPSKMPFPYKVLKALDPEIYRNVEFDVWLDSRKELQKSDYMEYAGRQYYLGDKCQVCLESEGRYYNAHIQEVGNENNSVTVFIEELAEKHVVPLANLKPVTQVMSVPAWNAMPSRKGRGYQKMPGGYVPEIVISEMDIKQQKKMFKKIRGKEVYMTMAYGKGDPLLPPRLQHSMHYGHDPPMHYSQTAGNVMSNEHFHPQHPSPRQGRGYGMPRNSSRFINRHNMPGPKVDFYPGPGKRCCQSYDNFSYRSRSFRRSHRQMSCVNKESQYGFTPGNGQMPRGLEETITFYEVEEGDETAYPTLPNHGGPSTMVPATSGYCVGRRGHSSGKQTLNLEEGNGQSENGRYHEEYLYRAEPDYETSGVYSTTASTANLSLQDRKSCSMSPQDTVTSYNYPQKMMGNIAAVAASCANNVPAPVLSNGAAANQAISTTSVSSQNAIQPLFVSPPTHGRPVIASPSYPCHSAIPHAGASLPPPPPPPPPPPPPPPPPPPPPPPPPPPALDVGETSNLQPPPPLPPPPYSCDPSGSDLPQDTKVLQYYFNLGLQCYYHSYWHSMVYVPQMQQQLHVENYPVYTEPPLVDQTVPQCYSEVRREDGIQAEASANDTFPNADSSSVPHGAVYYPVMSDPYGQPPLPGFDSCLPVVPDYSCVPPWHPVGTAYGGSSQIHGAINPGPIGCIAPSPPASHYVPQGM
In short: (§1)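 Each value is an average log2 ratio of fragment to vehicle, tested by unpaired t-test. The underlying Spectronaut label-free quantities were global-median-normalised, and only proteins with ≥2 unique peptides were included. Triplicate HEK293T lysate samples (495 µg) were exposed to fragment at 200 µM or vehicle for 3 h, then to Biotin-Ahx-Ub-VS at 0.5 µM final for 1 h, before NeutrAvidin enrichment of labelled DUBs, LysC and trypsin digestion, and diaPASEF LC-MS/MS.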

ATXN3 = ATXN3 (UniProt P54252)
In short: as §1

BAP1 = molecular target: T2, BAP1 (UniProt Q92560)
T2 sequence (whole entry): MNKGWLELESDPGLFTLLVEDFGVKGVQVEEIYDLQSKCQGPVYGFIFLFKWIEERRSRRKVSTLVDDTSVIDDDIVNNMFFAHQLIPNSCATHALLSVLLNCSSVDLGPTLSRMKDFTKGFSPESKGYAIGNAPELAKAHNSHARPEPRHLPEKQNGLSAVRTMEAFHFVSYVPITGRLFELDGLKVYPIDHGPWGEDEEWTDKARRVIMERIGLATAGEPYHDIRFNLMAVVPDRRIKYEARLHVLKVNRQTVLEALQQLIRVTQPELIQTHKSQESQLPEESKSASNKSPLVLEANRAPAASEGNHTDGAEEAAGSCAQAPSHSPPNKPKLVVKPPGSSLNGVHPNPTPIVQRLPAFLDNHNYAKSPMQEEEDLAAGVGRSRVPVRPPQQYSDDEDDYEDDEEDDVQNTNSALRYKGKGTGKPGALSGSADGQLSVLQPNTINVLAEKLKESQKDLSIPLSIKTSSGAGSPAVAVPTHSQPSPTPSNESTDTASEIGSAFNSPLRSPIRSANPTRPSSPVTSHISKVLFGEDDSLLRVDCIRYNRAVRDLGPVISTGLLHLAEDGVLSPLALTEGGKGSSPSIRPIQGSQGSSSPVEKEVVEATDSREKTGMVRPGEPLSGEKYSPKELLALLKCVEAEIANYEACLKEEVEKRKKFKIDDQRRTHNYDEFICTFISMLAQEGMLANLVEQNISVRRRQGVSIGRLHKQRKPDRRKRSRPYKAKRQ
In short: as §1

EIF3F = EIF3F (UniProt O00303)
In short: as §1

EIF3H = EIF3H (UniProt O15372)
In short: as §1

FAM105A = molecular target: T3, FAM105A (UniProt Q9NUU6)
T3 sequence (whole entry): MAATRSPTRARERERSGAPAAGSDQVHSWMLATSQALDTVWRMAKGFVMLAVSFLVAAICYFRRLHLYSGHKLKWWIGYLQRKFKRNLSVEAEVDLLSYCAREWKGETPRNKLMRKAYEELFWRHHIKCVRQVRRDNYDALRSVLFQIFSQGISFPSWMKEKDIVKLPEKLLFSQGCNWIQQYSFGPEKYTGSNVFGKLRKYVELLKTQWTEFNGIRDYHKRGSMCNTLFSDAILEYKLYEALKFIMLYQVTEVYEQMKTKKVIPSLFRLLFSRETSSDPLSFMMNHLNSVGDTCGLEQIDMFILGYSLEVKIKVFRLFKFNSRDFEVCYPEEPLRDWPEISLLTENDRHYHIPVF
In short: as §1

OTUB1 = OTUB1 (UniProt Q96FW1)
In short: as §1

OTUD4 = molecular target: T4, OTUD4 (UniProt Q01804)
T4 sequence (whole entry): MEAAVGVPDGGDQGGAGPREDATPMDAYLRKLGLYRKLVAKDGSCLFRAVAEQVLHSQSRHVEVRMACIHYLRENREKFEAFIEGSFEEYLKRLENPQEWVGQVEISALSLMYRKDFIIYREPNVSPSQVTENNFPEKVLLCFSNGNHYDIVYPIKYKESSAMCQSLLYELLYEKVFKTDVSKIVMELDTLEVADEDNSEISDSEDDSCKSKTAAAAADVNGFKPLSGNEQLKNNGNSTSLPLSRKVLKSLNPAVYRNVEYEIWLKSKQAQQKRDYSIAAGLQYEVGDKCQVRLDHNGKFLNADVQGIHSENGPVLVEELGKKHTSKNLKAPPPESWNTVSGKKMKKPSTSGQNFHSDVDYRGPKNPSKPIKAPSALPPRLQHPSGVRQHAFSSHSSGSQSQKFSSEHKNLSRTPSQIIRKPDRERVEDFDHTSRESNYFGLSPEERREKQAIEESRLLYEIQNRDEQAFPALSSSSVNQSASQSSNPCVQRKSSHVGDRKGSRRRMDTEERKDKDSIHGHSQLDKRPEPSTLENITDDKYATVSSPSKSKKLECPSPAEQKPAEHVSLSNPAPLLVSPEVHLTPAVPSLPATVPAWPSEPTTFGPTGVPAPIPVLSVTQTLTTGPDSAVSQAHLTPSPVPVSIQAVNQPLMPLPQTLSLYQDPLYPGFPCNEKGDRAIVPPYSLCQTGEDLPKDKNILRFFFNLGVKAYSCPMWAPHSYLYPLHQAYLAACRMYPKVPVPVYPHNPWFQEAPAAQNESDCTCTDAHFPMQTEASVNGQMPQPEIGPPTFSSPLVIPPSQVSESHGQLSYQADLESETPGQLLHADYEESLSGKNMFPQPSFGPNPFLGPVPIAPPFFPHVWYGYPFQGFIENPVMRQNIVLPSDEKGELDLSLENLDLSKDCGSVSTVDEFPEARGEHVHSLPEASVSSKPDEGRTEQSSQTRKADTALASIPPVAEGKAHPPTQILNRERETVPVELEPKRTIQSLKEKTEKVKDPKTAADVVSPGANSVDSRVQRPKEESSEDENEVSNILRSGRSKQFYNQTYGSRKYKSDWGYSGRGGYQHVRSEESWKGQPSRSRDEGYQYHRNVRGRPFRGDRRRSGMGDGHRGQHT
In short: as §1

OTUD5 = molecular target: T5, OTUD5 (UniProt Q96G74)
T5 sequence (whole entry): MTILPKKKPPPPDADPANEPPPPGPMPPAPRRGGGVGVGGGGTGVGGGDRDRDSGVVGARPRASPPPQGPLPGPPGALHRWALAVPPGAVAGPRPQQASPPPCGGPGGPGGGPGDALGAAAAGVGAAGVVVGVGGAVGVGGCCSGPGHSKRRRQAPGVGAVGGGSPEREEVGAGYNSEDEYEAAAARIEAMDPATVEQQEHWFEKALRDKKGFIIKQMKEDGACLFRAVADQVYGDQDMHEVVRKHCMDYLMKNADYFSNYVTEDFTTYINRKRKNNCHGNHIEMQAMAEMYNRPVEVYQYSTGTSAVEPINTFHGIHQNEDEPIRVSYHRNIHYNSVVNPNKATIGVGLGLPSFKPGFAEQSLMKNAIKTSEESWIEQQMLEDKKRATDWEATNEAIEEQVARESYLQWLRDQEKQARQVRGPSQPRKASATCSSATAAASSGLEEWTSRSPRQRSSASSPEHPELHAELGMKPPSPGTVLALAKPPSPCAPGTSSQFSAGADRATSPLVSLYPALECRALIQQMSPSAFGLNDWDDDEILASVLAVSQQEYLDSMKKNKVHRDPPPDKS
In short: as §1

Measured: log2 ratio of Biotin-Ahx-Ub-VS probe labelling

EIF3H, sequence (O15372 whole entry): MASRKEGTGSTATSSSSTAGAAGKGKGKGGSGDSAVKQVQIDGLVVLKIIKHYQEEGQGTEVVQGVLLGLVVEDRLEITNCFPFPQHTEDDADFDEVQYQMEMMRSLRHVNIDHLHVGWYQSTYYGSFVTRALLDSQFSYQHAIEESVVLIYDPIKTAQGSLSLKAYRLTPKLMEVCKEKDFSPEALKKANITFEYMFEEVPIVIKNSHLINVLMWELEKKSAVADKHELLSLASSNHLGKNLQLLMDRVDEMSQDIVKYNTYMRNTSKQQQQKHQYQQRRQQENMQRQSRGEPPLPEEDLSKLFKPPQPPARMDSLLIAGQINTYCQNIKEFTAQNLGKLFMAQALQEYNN
EIF3F, sequence (O00303 whole entry): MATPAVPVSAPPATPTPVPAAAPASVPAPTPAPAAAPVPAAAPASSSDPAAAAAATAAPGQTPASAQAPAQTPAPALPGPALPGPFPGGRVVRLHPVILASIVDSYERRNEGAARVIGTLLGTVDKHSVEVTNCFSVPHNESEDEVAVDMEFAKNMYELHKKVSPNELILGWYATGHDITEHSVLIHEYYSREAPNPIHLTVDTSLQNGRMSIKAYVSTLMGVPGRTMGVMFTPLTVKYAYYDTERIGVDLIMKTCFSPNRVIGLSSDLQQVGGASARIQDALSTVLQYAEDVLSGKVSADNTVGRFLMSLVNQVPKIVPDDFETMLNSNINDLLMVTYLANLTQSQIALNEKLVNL
ATXN3, sequence (P54252 whole entry): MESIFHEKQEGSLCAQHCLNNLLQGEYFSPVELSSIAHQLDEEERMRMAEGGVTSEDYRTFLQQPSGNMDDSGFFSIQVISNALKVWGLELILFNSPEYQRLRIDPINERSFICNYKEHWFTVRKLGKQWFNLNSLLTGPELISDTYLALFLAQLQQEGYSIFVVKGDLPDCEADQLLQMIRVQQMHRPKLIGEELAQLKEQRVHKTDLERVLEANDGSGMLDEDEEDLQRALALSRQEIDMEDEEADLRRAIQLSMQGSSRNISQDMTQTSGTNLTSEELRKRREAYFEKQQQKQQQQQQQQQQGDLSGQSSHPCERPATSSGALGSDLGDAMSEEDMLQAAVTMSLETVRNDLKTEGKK
OTUB1, sequence (Q96FW1 whole entry): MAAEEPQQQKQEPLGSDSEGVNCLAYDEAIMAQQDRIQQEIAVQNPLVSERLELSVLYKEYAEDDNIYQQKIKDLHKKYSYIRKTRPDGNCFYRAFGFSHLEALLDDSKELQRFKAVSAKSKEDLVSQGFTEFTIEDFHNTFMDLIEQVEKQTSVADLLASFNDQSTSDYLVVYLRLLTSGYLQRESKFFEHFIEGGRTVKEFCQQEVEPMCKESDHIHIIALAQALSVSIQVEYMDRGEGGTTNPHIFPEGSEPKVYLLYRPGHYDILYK

Cc1cc(CC(C)NC(=O)CCl)n[nH]1 (stereo not drawn)
inactive: ALG13 0.0722 | ATXN3 -0.115 | BAP1 -0.509 | EIF3F -0.138 | EIF3H -0.131 | FAM105A 0.19 | OTUB1 0.11 | OTUD4 -0.115 | OTUD5 -0.0107

CCN(C(=O)CCl)C1CCS(=O)(=O)C1 (stereo not drawn)
inactive: ALG13 -0.231 | ATXN3 -0.159 | BAP1 -0.0461 | EIF3F -0.357 | EIF3H 0.227 | FAM105A 0.291 | OTUB1 -0.59 | OTUD4 -0.679 | OTUD5 -0.272

Cc1nc(CN2CCCN(C(=O)CCl)CC2)no1.Cl
inactive: ALG13 -0.458 | ATXN3 0.224 | BAP1 0.234 | EIF3F -0.233 | EIF3H 0.122 | FAM105A -0.14 | OTUB1 0.0104 | OTUD4 0.243 | OTUD5 -0.0201

NC(=O)C1CCCN(C(=O)CCl)C1 (stereo not drawn)
inactive: ALG13 0.0966 | ATXN3 -0.171 | BAP1 -0.437 | EIF3F -0.000958 | EIF3H 0.225 | FAM105A 0.217 | OTUB1 -0.301 | OTUD4 0.0344 | OTUD5 -0.159

CC(=O)Nc1ccc(NC(=O)CCl)cc1
inactive: ALG13 0.0593 | ATXN3 -0.656 | EIF3F -0.081 | EIF3H -0.182 | FAM105A -0.285 | OTUB1 -0.24 | OTUD4 -0.296 | OTUD5 -0.406
active: BAP1 -3.42

O=C(CCl)N1CCC(=C(F)CO)C1
inactive: ALG13 -0.0371 | ATXN3 -0.106 | BAP1 -0.015 | EIF3F -0.0747 | EIF3H -0.169 | FAM105A -0.0583 | OTUB1 -0.0358 | OTUD4 0.198 | OTUD5 -0.126

Cl.Cn1c(CNC(=O)CCl)nc2cccnc21
inactive: ALG13 0.0884 | ATXN3 -0.424 | EIF3F -0.0906 | EIF3H 0.0923 | FAM105A -0.0642 | OTUB1 -0.136 | OTUD4 -0.388 | OTUD5 -0.323
active: BAP1 -1.32
